Screens deposited in PubChem by Johns Hopkins Ion Channel Center.
In the library only some 2.4% were active in any assay of this set; here they are far more common.
TMEM16A act – activates or potentiates the mouse TMEM16A chloride channel | Q8BHY3 | HEK293 TMEM16A/YFP-H148Q/I152L, iodide quench fluorescence; active compounds read low | B-score at 10 µM | actives 0.3% (n = 340,000) | AID 623877;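 active means fluorescence-ratio B-score plate-corrected deviation score at least 3 library SD below zero, with starting fluorescence score within 5 deviations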;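 further: channel opened by trigger with iodide after compound preincubation; score built on the fluorescence ratio of max minus min over baseline; more negative score means more quench and so TMEM16A activation or potentiation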
TMEM16A inh – mouse TMEM16A channel inhibition, primary screen | actives 1.2% (n = 310,000) | AID 588511 | Q8BHY3 | normalized B-score (activity score, 25-100; higher = stronger inhibition) at 10 µM | HEK293 TMEM16A/YFP iodide influx fluorescence, ionomycin;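 active means ratio plate-corrected score three or more library SD toward inhibition, starting fluorescence score within five deviations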;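 further: score derived from kinetic fluorescence span divided by baseline fluorescence per well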
CHT block – human CHT choline transport inhibition. Q9GZV3. B-score at 10 µM. AID 488975. actives 0.86% (n = 310,000). CHT-expressing cells, membrane potential dye, choline response; active compounds read low;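 active means B-score over 3 SD under the library average, and starting fluorescence ratio not unusually high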;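 further: choline stimulus applied at its EC90 after an EC20 pre-addition; B-score computed on integrated fluorescence ratio after choline addition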
Target sequence (Q9GZV3 whole entry, looked up): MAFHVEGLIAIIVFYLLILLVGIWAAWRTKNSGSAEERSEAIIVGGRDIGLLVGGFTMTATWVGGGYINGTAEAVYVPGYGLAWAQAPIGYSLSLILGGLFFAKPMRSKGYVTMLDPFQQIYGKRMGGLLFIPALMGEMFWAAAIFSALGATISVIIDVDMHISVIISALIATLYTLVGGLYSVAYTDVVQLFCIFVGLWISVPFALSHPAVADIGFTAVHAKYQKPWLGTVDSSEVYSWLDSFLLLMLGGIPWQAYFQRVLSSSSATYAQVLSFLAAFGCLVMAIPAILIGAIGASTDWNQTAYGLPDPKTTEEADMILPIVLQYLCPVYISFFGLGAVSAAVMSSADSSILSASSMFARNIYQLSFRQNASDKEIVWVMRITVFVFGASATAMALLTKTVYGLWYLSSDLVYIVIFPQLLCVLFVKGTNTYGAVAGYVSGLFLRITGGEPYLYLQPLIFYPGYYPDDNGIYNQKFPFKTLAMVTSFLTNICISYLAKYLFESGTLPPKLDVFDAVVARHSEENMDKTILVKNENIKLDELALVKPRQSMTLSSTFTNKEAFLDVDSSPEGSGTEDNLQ
CHT PAM – allosterically activates the human high affinity choline transporter. B-score at 10 µM. actives 0.49% (n = 310,000). CHT-expressing cells, membrane potential dye, choline EC20; active compounds read high; LV-AA mutant CHT in HEK293 cells. Q9GZV3;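 active means initial fluorescence not abnormally high and integrated response B-score, plate-corrected, over 3 SD above library mean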
Starred values were filed as active, the others as inactive; i = inactive; . = not tested or not shown.

SMILES	TMEM16A act	TMEM16A inh	CHT block	CHT PAM
Cc1cccc2sc(NNC(=O)c3ccc(S(=O)(=O)N4CCCC(C)C4)cc3)nc12 (stereo not given)	i	25*	i	i
COc1cc([N+](=O)[O-])cc2cc(C(=O)NC(C)(C)C)c(=O)oc12	i	i	i	i
COc1ccc(-c2csc(NC(=O)CSc3n[nH]c(C)n3)n2)cc1	i	25*	i	i
O=C(C1CC(=O)N(C2CCCC2)C1)N1CCN(c2ccccc2F)CC1 (stereo not given)	i	i	i	i
COc1cccc(C(CNC(=O)c2ccc(Cl)c(S(=O)(=O)N3CCCC3)c2)N(C)C)c1 (stereo not given)	i	.	.	.
CC1CCN(C2(O)C(=O)Nc3ccc(Br)cc32)CC1 (stereo not given)	i	i	i	i
COc1ccc(CCNC(=S)NCCc2ccc(OC)c(OC)c2)cc1OC	i	25*	i	i
O=C(NCC(c1cccs1)N1CCOCC1)c1ccccc1NS(=O)(=O)c1ccc(Cl)c([N+](=O)[O-])c1 (stereo not given)	i	25*	i	i
COc1ccccc1C(=O)NNC(=S)NC(=O)c1cccs1	i	i	i	i
[O-][n+]1c2c(c3c4non(O)c4ccc31)CCCC2	i	100*	i	i
OCCSc1nc(-c2ccccc2)nc2ccc(F)cc12	i	i	i	i
COc1ccccc1NC1=C(NC(C)=O)C(=O)c2ccccc2C1=O	i	.	.	.
Cc1ccc(CN/C=C/C(=O)c2ccc(Br)cc2)cc1	i	100*	i	i
NS(=O)(=O)c1ccc(NC(=O)c2cc(Cl)ccc2Cl)cc1	-5.5*	i	i	i
O=C(Cn1ncc2c3ccccc3n(Cc3ccccc3F)c2c1=O)NC1CC1	i	i	i	i
Cc1ccc(/C=C2\S/C(=N/S(=O)(=O)c3cccs3)NC2=O)cc1	i	25*	i	i
CCN(CC)S(=O)(=O)c1cc([N+](=O)[O-])ccc1NNC(=O)Nc1ccc(Cl)c(Cl)c1	i	25*	i	i
COc1ccccc1CNc1ccc([N+](=O)[O-])cc1C	i	25*	i	i
Cc1c(Cl)sn(-c2ccc(Cl)cc2)c1=O	-14*	.	.	.
COc1ccccc1-c1nnc2sc(COc3ccccc3)nn12	i	i	i	i
CCCCCCCCCS(=O)(=O)N/N=C/c1cccc([N+](=O)[O-])c1	i	100*	i	i
C=CCOc1ccc(C2C(C(=O)c3ccco3)=C(O)C(=O)N2c2nnc(C)s2)cc1 (stereo not given)	-8.9*	i	i	i
COc1ccc(CC(CC(=O)O)C(=O)Nc2ccccc2)cc1 (stereo not given)	i	i	i	i
COc1cc(/C=C2\C(=O)ON=C2c2ccc(Cl)cc2)ccc1O	-5.9*	i	i	i
COc1ccc(-c2csc(/C(C#N)=C\c3ccc(O)c([N+](=O)[O-])c3)n2)cc1OC	i	100*	i	i
SMILES	TMEM16A act	TMEM16A inh	CHT block	CHT PAM
CC(=O)c1ccc(-n2c(-c3cc(-c4ccco4)[nH]n3)n[nH]c2=S)cc1	-12*	i	i	i
CCn1c(=O)cc(OCC(=O)NCC2CCCO2)c2ccccc21 (stereo not given)	i	i	i	i
O=C(Nc1ncc(Br)s1)C(Cc1ccccc1)n1cccc1 (stereo not given)	i	100*	i	i
Cc1ccnc(NC(=O)c2cccc(NC(=O)c3ccc(Cl)cc3)c2)c1	i	.	.	.
O=S(=O)(c1ccc(OC(F)(F)F)cc1)N1CCC(O)(c2cccc(C(F)(F)F)c2)CC1	i	25*	i	i
Cc1noc(C)c1NC(=O)Nc1cccc2c1O[C@H](CN(C)C(=O)Nc1ccc(C(F)(F)F)cc1)[C@@H](C)CN([C@H](C)CO)C2=O	i	.	.	.
CC(C)(C)c1ccc(OCC(=O)NNC(=S)NC(=O)c2ccco2)c(Br)c1	-9*	25*	i	i
CCOc1ccc(S(=O)(=O)Nc2ccc(F)cc2)c(C)c1C	i	25*	i	i
O=C(O)CC1S/C(=N\N=C2\C(=O)Nc3ccccc32)N(c2ccc(O)cc2)C1=O (stereo not given)	i	i	i	i
CCOc1ccc(N2C(=O)CC(NCCNc3ccc([N+](=O)[O-])cn3)C2=O)cc1 (stereo not given)	i	25*	i	i
O=C(NC(=S)N1CCN(c2ccc(F)cc2)CC1)C12CC3CC(CC(C3)C1)C2	-5.4*	i	i	i
Cc1ccc(Sc2cc(NCCCO)c([N+](=O)[O-])c3nonc23)cc1	i	i	i	i
Cc1ccc(S(=O)(=O)/N=C2/NC(=O)/C(=C/c3ccncc3)S2)cc1	.	i	-5.3*	i
Cn1c(SCC(=O)NC2CCCCCC2)nnc1-c1ccco1	i	i	i	i
Cc1[nH]c2ccccc2c1C(O)CN1CCN(c2cccc(C(F)(F)F)c2)CC1 (stereo not given)	i	i	-8.7*	i
CC(CN1CCCC1)OC(=O)c1ccccc1Cl (stereo not given)	i	i	i	i
O=S(=O)(c1ccc(Cl)s1)N1CCN(C/C=C/c2ccccc2)CC1	-7*	i	i	i
O=c1cc(C(F)(F)F)nc(SC/C=C/c2ccccc2)[nH]1	i	100*	i	i
CC(C)c1ccc(/C=C/C(=O)Nc2nc3ccc([N+](=O)[O-])cc3s2)cc1	i	i	i	i
O=C(CNC(=O)OCc1ccccc1)OC(c1ccccc1)c1ccccc1	i	.	.	.
OC(CCN1CCC2(CC1)OCCO2)C(F)(F)F (stereo not given)	i	i	i	i
Cc1ccn2c(=O)c(C(=O)O)cnc2c1	i	i	i	i
CCOC(=O)NC1C=CS(=O)(=O)C1 (stereo not given)	i	i	i	i
CCC(=O)OCC(=O)c1cc(C)n(-c2ccc(Br)cc2)c1C	i	i	i	i
CCCSc1nc(C)cc(C)c1S(C)(=O)=O	i	i	i	i
CCc1ccc2oc(-c3ccc(OC)cc3)cc(=Nc3c(C)n(C)n(-c4ccccc4)c3=O)c2c1	i	100*	i	i
